Laboratory results taken from the supplement of paper PMC6555819.

Tests used:
Experiment in all cases: PBM binding z-score (relative to random genomic background probes); higher = stronger binding; sequences stand for … in GC…GCGATTGACAGCGTAGAATGAAGG
[1] = tested on: FXR:RXRa (NR concentration 270 nM, RXRa partner concentration 90 nM)
Summary of the method: (§1)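 Ligand-free nuclear receptor dimers were applied to custom Agilent 4×180K protein-binding microarrays whose double-stranded probes carried direct-repeat seeds, single-nucleotide variants, half-site ablations and random human genomic background sequences in 34-nt variable regions. Incubation lasted 1 h. Binding z-scores were computed against the random background probes from regression-normalized fluorescence.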

[2] = tested on: LXRa:RXRa (NR concentration 270 nM, RXRa partner concentration 90 nM)
Summary of the method: as §1

[3] = tested on: LXRa homodimer (NR concentration 270 nM)
Summary of the method: as §1

[4] = tested on: LXRb:RXRa (NR concentration 270 nM, RXRa partner concentration 90 nM)
Summary of the method: as §1

[5] = tested on: LXRb homodimer (NR concentration 270 nM)
Summary of the method: as §1

[6] = tested on: PPARa:RXRa (NR concentration 270 nM, RXRa partner concentration 90 nM)
Summary of the method: as §1

[7] = tested on: PPARg:RXRa (NR concentration 180 nM, RXRa partner concentration 90 nM)
Summary of the method: as §1

[8] = tested on: PPARg:RXRa 270nM:90nM, anti-RXR (NR concentration 270 nM, RXRa partner concentration 90 nM)
Summary of the method: as §1

[9] = tested on: PPARg:RXRa 30nM:10nM, anti-RXR (NR concentration 30 nM, RXRa partner concentration 10 nM)
Summary of the method: as §1

[10] = tested on: PPARg:RXRa 90nM:30nM, anti-RXR (NR concentration 90 nM, RXRa partner concentration 30 nM)
Summary of the method: as §1

[11] = tested on: PPARg:RXRa DBDmut IVT, anti-RXR (DBD mutation: RXRa K156A/R161A, NR concentration 270 nM, RXRa partner concentration 90 nM)
Summary of the method: as §1

[12] = tested on: PPARg:RXRa IVT, anti-PPARg (NR concentration 270 nM, RXRa partner concentration 90 nM)
Summary of the method: as §1

[13] = tested on: PPARg DBDmut:RXRa IVT, anti-PPARg (DBD mutation: PPARg1 K132A/R137A, NR concentration 270 nM, RXRa partner concentration 90 nM)
Summary of the method: as §1

[14] = tested on: PPARg DBDmut IVT, anti-PPARg (DBD mutation: PPARg1 K132A/R137A, NR concentration 270 nM)
Summary of the method: as §1

[15] = tested on: PPARg homodimer (NR concentration 180 nM)
Summary of the method: as §1

[16] = tested on: PXR:RXRa (NR concentration 270 nM, RXRa partner concentration 90 nM)
Summary of the method: as §1

[17] = tested on: PXR homodimer (NR concentration 270 nM)
Summary of the method: as §1

[18] = tested on: RARa:RXR (NR concentration 270 nM, RXRa partner concentration 90 nM)
Summary of the method: as §1

[19] = tested on: RARa homodimer (NR concentration 270 nM)
Summary of the method: as §1

[20] = tested on: RARb:RXRa (NR concentration 270 nM, RXRa partner concentration 90 nM)
Summary of the method: as §1

| Sequence | PBM binding z-score [1] | PBM binding z-score [2] | PBM binding z-score [3] | PBM binding z-score [4] | PBM binding z-score [5] | PBM binding z-score [6] | PBM binding z-score [7] | PBM binding z-score [8] | PBM binding z-score [9] | PBM binding z-score [10] | PBM binding z-score [11] | PBM binding z-score [12] | PBM binding z-score [13] | PBM binding z-score [14] | PBM binding z-score [15] | PBM binding z-score [16] | PBM binding z-score [17] | PBM binding z-score [18] | PBM binding z-score [19] | PBM binding z-score [20] |
| --- | --- | --- | --- | --- | --- | --- | --- | --- | --- | --- | --- | --- | --- | --- | --- | --- | --- | --- | --- | --- |
| TATACAGGGTCAAAGTCCAGAGTACGAATGTCGA | 6.87 | 6.67 | 3.54 | 5.33 | 3.32 | 5.98 | 6.93 | 6.5 | 3.78 | 5.77 | 2.42 | 4.52 | 3.19 | 3.67 | 3.98 | 4.6 | 1.31 | 5.3 | 2 | 4.42 |
| CGAACTAGGTCAAAGGTCAAAGTCGAGCCAACCA | 8.28 | 7.41 | 5.37 | 7.03 | 2.53 | 7.47 | 14.1 | 11.4 | 14.7 | 14 | 8.51 | 9.23 | 5.13 | 3.23 | 6.9 | 7.09 | 2.03 | 8.93 | 3.32 | 5.51 |
| AGAACGAGGGCAATGAGTGGATAGCACGGGTGGC | 0.0707 | 0.00914 | -0.454 | -0.474 | -0.905 | 1.12 | 1.49 | 0.671 | 0.264 | 0.612 | 3.17 | 2.32 | 0.26 | -0.542 | -0.143 | -0.0216 | -0.0699 | -0.0529 | 0.296 | 1.72 |
| CAGCCTAGCTCAGGGCCAGTATAGGAGGAACGTT | -1.13 | -1.14 | -0.395 | -1.15 | -1.28 | -1.21 | -0.195 | -1.24 | -1.24 | -1.17 | -0.913 | -0.949 | -2.22 | -2.03 | -1.23 | -0.988 | -0.337 | -1.33 | -0.424 | -0.591 |
| GGAACGAGGGCATTCTAGTTGATAGCATGGCGAT | 1.44 | 1.08 | -0.665 | 0.264 | -0.166 | 1.21 | 0.871 | 0.642 | -0.247 | 0.231 | 3.02 | 2.04 | -0.851 | -0.214 | -0.294 | 1.53 | 0.396 | 0.248 | -0.43 | 1.58 |
| ACAGACAGTTGAGTGAAGGTAACTCAGCTGGACG | 0.127 | -0.141 | -0.198 | -0.473 | -0.26 | -0.127 | 0.557 | -0.26 | -0.0499 | -0.284 | -0.279 | 0.038 | -0.108 | -0.693 | -0.3 | -0.386 | -0.571 | -0.397 | -0.00601 | -0.0285 |
| ATCTCTAGGTGAAGATAGTTCAGTGAATGCAAAT | 0.203 | 1.02 | 0.126 | 0.441 | 0.00986 | 1.69 | 1.75 | 1.55 | 0.448 | 0.885 | 4.18 | 4.44 | 0.653 | 1.5 | 0.717 | 1.58 | 0.667 | 0.801 | 0.811 | 1.29 |
| GCTTGTAGCTCAAGGTTAAGAAAGACTAAGCTAA | -0.0638 | 0.559 | -0.361 | 0.165 | -0.751 | 0.893 | -0.394 | 0.557 | -0.472 | 0.243 | -0.582 | -0.296 | -0.734 | -0.739 | -0.599 | 0.28 | -0.587 | 0.556 | -0.601 | 0.721 |
| CGTCAAAGATCAACTAAGGTAACGTAAAGCACGC | 1.52 | 0.952 | 0.0696 | 0.635 | -0.0274 | 1.19 | 0.897 | 0.957 | 0.274 | 0.711 | -0.00407 | 0.5 | 0.6 | 0.489 | 0.91 | 1.32 | 0.224 | 1.52 | 0.595 | 0.548 |
| TCTTGTAGATTAACAGGAGGTTAAGAAAGATCGA | 0.498 | 1.41 | 0.483 | 0.95 | -0.0109 | 1.06 | 0.145 | 1.41 | 2.67 | 1.89 | 1.1 | 0.0101 | -0.776 | 0.403 | -0.439 | 0.578 | 0.157 | 1.25 | 0.212 | 0.685 |
| CCGACTGGGGCATAAGGATACCATAAGCCAGCCC | -0.174 | -0.373 | -0.612 | -0.813 | -1.53 | -0.0359 | 1.29 | 1.46 | 0.0303 | 0.707 | 2.56 | 1.93 | -0.873 | -1.29 | -0.477 | -0.797 | -0.877 | -0.463 | 0.0261 | 0.0537 |
| AGAACGAGGGCAGGCTGAGTTGATAGCAGAGTAG | -0.312 | -0.562 | -0.661 | -0.676 | -1.05 | 0.187 | 0.64 | 0.432 | -0.189 | -0.155 | 2 | 1.53 | 0.0574 | -0.0164 | -0.517 | 0.169 | -0.0945 | -0.281 | -0.536 | 1.63 |
| TCAAGTTGGTCACGGAGGTCACACACGACGGGTA | 3.09 | 3.76 | 2.38 | 3.17 | 0.603 | 4.18 | 3.94 | 3.95 | 3.52 | 3.47 | 2.45 | 3.99 | 1.48 | 0.93 | 2.72 | 4.35 | 1.65 | 4.61 | 1.86 | 3.98 |
| ACTAGCAGGCCTAGTTTGGGTCACTCAAACAAAG | -0.223 | -0.267 | -0.434 | 0.356 | -0.757 | 1.13 | -0.314 | 0.138 | -0.572 | -0.184 | -0.402 | 0.669 | -0.351 | -1.26 | -0.416 | 0.282 | -0.591 | 1.1 | -0.718 | 0.83 |
| CGAACTAGGTCATCCAGGACAATGAATACATTGA | 4.61 | 2.74 | 0.73 | 2.14 | 0.294 | 4.83 | 7.88 | 6.22 | 4.07 | 6.1 | 7.89 | 8.42 | 3.32 | 1.7 | 1.95 | 2.1 | 2.1 | 2.31 | 0.706 | 3.87 |
